PubChem BioAssay (Tox21)
Results filed as inconclusive are left out. Activity calls are given as the source filed them. Unless noted, calls come from the whole dose curve; as a rule, active = well fitted curve in the direction sought with a large enough effect in the repeat runs; inconclusive = weak or mixed curves; inactive = no such curve, though single readings can be large; an effect the other way counts as inactive or inconclusive.

Assays:
[1] = qHTS assay to identify small molecule agonists of the peroxisome proliferator-activated receptor delta (PPARd) signaling pathway - cell viability counter screen (AID 743211); note: nearly all actives have a fitted effect of over 55% in size
How it was run: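 qHTS cell viability: PPARd-bla HEK293H; 17 h cpd, 37C; CellTiter-Glo, luminescence at 30 min RT.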

[2] = target: Peroxisome proliferator-activated receptor delta (Homo sapiens) (UniProt Q03181); experiment: qHTS assay to identify small molecule agonists of the peroxisome proliferator-activated receptor delta (PPARd) signaling pathway (AID 743212; calls by dose curve)
How it was run: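 Read-out: beta-lactamase FRET fluorescence after 2 h room-temperature incubation with LiveBLAzer B/G substrate. Cells were HEK293H carrying a UAS-bla reporter for PPARd, treated at 37 C with DMSO-dissolved compounds.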

[3] = qHTS assay to identify small molecule antagonists of the peroxisome proliferator-activated receptor delta (PPARd) signaling pathway - cell viability counter screen (AID 743213); note: nearly all actives have a fitted effect of over 50% in size
How it was run: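 Agonist-stimulated (L165041, 300 nM final) HEK293H PPARd UAS-bla cells are exposed to compounds for 17 h at 37 C, and ATP-based luminescence (CellTiter-Glo) from the same wells reports cytotoxicity.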

[4] = target: Peroxisome proliferator-activated receptor delta (Homo sapiens) (UniProt Q03181); experiment: qHTS assay to identify small molecule antagonists of the peroxisome proliferator-activated receptor delta (PPARd) signaling pathway (AID 743215; active = well fitted inhibition curve with a large enough effect in the signal ratio in the repeat runs, not every such curve was filed as active; the % refers to the signal ratio; note: series mostly up to about 62 µM)
How it was run: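 HEK293H GeneBLAzer PPARd UAS-bla reporter cells; cpd + L165041 300 nM final, 17 h 37 C; LiveBLAzer B/G FRET substrate 2 h RT; fluorescence intensity read-out. Antagonist mode.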

[5] = qHTS assay to identify small molecule agonists of the farnesoid-X-receptor (FXR) signaling pathway - cell viability counter screen (AID 743218); note: nearly all actives have a fitted effect of over 45% in size
How it was run: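 Luminescence from CellTiter-Glo, read after 30 min at RT, reports viability of GeneBLAzer FXR-UAS-bla HEK 293T cells treated 16 h with compounds in the wells used for the beta-lactamase reporter.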

[6] = qHTS assay to identify small molecule antagonists of the farnesoid-X-receptor (FXR) signaling pathway - cell viability counter screen (AID 743221; active = well fitted cell-killing curve with a large enough effect in the repeat runs, not every such curve was filed as active; note: nearly all actives have a fitted effect of over 50% in size)
How it was run: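 After a 5 h settling period, FXR-bla HEK 293T cells receive compound and chenodeoxycholic acid (50 uM final) and incubate 16 h at 37 C; CellTiter-Glo luminescence, read after 30 min at room temperature, reports cell viability.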

[7] = target: Vitamin D3 receptor (Homo sapiens) (UniProt P11473); experiment: qHTS assay to identify small molecule agonists of the vitamin D receptor (VDR) signaling pathway (AID 743222; calls by dose curve)
How it was run: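 Beta-lactamase reporter readout (LiveBLAzer B/G FRET, 2 h RT) in VDR-bla cells after 16 h compound treatment at 37C, 5% CO2; cells pre-incubated 4 h before pin transfer of DMSO solutions.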

[8] = target: Vitamin D3 receptor (Homo sapiens) (UniProt P11473); experiment: qHTS assay to identify small molecule antagonists of the vitamin D receptor (VDR) signaling pathway (AID 743223; active = well fitted inhibition curve with a large enough effect in the signal ratio in the repeat runs, not every such curve was filed as active; the % refers to the signal ratio)
How it was run: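 Reporter line VDR-bla; stimulus 1alpha,25-(OH)2 vitamin D3, 3 nM final; compound co-addition, 16 h 37C/5% CO2; LiveBLAzer B/G substrate 2 h RT; fluorescence intensity.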

[9] = qHTS assay to identify small molecule agonists of the vitamin D receptor (VDR) signaling pathway - cell viability counter screen (AID 743224); note: series mostly up to about 63 µM; nearly all actives have a fitted effect of over 50% in size
How it was run: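 Cytotoxicity counter screen: VDR-bla cells, 16 h compound exposure at 37C, 5% CO2; CellTiter-Glo luminescence, 30 min RT, same wells as bla read.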

[10] = qHTS assay to identify small molecule antagonists of the vitamin D receptor (VDR) signaling pathway - cell viability counter screen (AID 743225); note: nearly all actives have a fitted effect of over 50% in size
How it was run: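 Parallel cytotoxicity test: VDR-UAS-bla HEK 293T, 3 nM (final) 1-alpha,25-dihydroxyvitamin D3 with test compound, 16 h, 37C. Endpoint is CellTiter-Glo luminescence in the same wells.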

[11] = qHTS assay to identify small molecule agonists of the NFkB signaling pathway - cell viability counter screen (AID 1159515; calls by dose curve; note: series mostly up to about 61 µM; nearly all actives have a fitted effect of over 55% in size)
How it was run: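 ME-180 NFkB-bla cells, 2,000/well; overnight attach; compound 5 hr, 37 C/5% CO2; LiveBLAzer substrate 1.5 hr RT; then CellTiter-Glo in same wells, 30 min RT, luminescence read.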

[12] = qHTS assay to identify small molecule agonists of the endoplasmic reticulum stress response signaling pathway (AID 1159516; active = well fitted activation curve with a large enough effect in the signal ratio in the repeat runs, not every such curve was filed as active; the % refers to the signal ratio)
How it was run: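 HeLa ESRE-bla reporter line; cpd 5 h, 37 C/5% CO2; LiveBLAzer B/G FRET substrate 2 h RT; ex 405, em 460/530 nm.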

[13] = qHTS assay to identify small molecule agonists of the endoplasmic reticulum stress response signaling pathway - cell viability counter screen (AID 1159517; calls by dose curve)
How it was run: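 Steps: seed 1,500 ESRE-bla HeLa cells per well; incubate overnight at 37 C, 5% CO2; add compounds in DMSO for 5 hr; run FRET substrate 2 hr RT; add CellTiter-Glo, wait 30 min, read luminescence.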

[14] = qHTS assay to identify small molecule antagonists of the retinoid-related orphan receptor gamma (ROR-gamma) signaling pathway - cell viability counter screen (AID 1159520); note: nearly all actives have a fitted effect of over 50% in size
How it was run: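 Tet-on ROR gamma CHO cells were given compounds for 2 hr, then doxycycline hyclate at 1 uM final, and incubated 16 hr at 37 C. Viability was measured as ATP content by CellTiter-Glo luminescence.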

[15] = target: Nuclear receptor ROR-gamma (Homo sapiens) (UniProt P51449); experiment: qHTS assay to identify small molecule antagonists of the retinoid-related orphan receptor gamma (ROR-gamma) signaling pathway (AID 1159521)
How it was run: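 Decreased RORE-driven luciferase luminescence indicates antagonism. Tet-on RORγ CHO cells received compound, then 1 uM final doxycycline 2 h later; signal read after 16 h incubation.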

[16] = qHTS assay to identify small molecule agonists of the AP-1 signaling pathway (AID 1159526; calls by dose curve)
[17] = target: Retinoic acid receptor RXR-alpha (Homo sapiens) (UniProt P19793); experiment: qHTS assay to identify small molecule agonists of the RXR signaling pathway (AID 1159527; calls by dose curve; note: nearly all actives have a fitted effect of over 35% in size)
How it was run: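 16 hr incubation of compound-treated RXR-alpha-UAS-bla HEK 293T cells (2% charcoal-stripped FBS, 37 C) preceded a 2 hr room-temperature LiveBLAzer FRET substrate step and blue/green fluorescence measurement.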

[18] = qHTS assay to identify small molecule agonists of the RXR signaling pathway - cell viability counter screen (AID 1159529)
How it was run: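 In this parallel viability measure, GeneBLAzer RXR-alpha HEK 293T cells (2% charcoal-stripped FBS) were given a 5 hr preincubation, treated with compounds 16 hr at 37 C, and read by CellTiter-Glo luminescence.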

[19] = target: Bile acid receptor (Homo sapiens) (UniProt Q96RI1); experiment: qHTS assay to identify small molecule antagonists of the farnesoid-X-receptor (FXR) signaling pathway (AID 743217; active = well fitted inhibition curve with a large enough effect in the signal ratio in the repeat runs, not every such curve was filed as active; the % refers to the signal ratio)
How it was run: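 Read-out: beta-lactamase FRET fluorescence (LiveBLAzer B/G substrate, 2 h, room temperature) in GeneBLAzer FXR-UAS-bla HEK 293T cells. Compounds were co-dosed with 50 uM chenodeoxycholic acid (final) and incubated 16 h at 37 °C.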
% is set by controls: 0 for no effect and ±100 for the full control effect.

Peroxisome proliferator-activated receptor delta (Homo sapiens), sequence (Q03181 whole entry, looked up): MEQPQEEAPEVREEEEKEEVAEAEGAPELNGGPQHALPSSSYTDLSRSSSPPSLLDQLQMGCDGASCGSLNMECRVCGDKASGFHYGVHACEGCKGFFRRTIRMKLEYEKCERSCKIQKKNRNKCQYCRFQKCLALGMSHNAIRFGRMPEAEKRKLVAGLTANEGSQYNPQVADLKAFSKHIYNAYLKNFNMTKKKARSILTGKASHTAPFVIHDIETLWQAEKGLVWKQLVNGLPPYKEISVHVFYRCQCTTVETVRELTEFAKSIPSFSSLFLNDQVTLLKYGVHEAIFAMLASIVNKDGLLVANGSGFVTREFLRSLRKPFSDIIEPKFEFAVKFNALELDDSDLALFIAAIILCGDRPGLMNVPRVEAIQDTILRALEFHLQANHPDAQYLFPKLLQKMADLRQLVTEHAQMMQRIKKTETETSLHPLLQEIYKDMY
Vitamin D3 receptor (Homo sapiens), sequence (P11473 whole entry, looked up): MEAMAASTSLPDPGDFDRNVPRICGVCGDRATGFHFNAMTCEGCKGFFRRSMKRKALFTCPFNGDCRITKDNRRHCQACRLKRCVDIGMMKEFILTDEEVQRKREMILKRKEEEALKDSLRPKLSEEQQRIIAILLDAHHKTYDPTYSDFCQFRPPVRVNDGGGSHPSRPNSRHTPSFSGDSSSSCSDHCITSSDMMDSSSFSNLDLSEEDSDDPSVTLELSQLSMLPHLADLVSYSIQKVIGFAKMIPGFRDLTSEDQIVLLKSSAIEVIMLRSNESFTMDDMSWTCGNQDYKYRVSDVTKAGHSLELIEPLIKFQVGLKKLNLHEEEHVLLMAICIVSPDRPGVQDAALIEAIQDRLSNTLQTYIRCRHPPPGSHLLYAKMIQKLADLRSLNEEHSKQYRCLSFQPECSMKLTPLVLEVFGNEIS
Bile acid receptor (Homo sapiens), sequence (Q96RI1 whole entry, looked up): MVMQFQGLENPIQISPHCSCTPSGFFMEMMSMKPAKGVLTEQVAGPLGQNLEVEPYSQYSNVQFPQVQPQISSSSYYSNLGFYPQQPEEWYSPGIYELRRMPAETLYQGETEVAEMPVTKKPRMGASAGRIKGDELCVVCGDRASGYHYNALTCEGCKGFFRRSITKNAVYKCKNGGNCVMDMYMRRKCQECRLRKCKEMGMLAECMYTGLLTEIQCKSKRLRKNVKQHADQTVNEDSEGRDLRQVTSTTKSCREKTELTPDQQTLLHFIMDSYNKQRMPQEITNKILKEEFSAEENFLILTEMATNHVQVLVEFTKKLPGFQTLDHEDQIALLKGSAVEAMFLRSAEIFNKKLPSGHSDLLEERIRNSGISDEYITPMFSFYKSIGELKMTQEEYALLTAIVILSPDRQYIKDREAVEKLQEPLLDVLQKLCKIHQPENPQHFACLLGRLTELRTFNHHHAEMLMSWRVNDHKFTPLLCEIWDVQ
Retinoic acid receptor RXR-alpha (Homo sapiens), sequence (P19793 whole entry, looked up): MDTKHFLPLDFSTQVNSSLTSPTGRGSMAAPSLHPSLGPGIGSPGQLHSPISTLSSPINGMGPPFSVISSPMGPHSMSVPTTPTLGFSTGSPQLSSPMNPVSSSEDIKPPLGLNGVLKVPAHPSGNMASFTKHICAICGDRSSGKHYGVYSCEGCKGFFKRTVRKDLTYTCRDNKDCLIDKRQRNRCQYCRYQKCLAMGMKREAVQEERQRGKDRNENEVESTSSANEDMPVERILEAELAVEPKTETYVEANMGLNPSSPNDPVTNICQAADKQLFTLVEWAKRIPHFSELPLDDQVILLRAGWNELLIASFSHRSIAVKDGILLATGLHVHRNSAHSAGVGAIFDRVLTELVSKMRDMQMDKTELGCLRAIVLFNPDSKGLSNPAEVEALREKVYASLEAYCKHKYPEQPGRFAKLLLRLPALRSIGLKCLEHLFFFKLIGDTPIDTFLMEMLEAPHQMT

CC(=O)C(C)C
inactive: Potency [1] | Potency [2] | Potency [3] | Potency [4] | Potency [5] | Potency [6] | outcome [7] | Potency [8] | Potency [9] | Potency [10] | Potency [11] | Potency [12] | Potency [13] | Potency [14] | Potency [15] | outcome [16] | Potency [17] | Potency [18]

CCn1cc(C(=O)O)c(=O)c2cc3c(cc21)OCO3
inactive: Potency [1] | Potency [2] | Potency [3] | Potency [4] | Potency [19] | Potency [5] | Potency [6] | outcome [7] | Potency [8] | Potency [9] | Potency [10] | Potency [11] | Potency [12] | Potency [13] | Potency [14] | Potency [15] | outcome [16] | Potency [17] | Potency [18]

CC(C)(CO)CO
inactive: Potency [1] | Potency [2] | Potency [3] | Potency [4] | Potency [5] | Potency [6] | Potency [9] | Potency [10] | Potency [11] | Potency [12] | Potency [13] | Potency [14] | Potency [15] | outcome [16] | Potency [17] | Potency [18]

Oc1ccc(Cc2ccccc2O)cc1
inactive: Potency [2] | Potency [3] | Potency [4] | Potency [19] | Potency [5] | Potency [6] | outcome [7] | Potency [8] | Potency [9] | Potency [10] | Potency [11] | Potency [12] | Potency [13] | Potency [14] | Potency [15] | outcome [16] | Potency [17] | Potency [18]

Nc1cccc(C(F)(F)F)c1
inactive: Potency [1] | Potency [2] | Potency [3] | Potency [4] | Potency [19] | Potency [5] | Potency [6] | Potency [9] | Potency [10] | Potency [11] | Potency [12] | Potency [13] | Potency [14] | Potency [15] | outcome [16] | Potency [17] | Potency [18]

C=CC(=O)NCOCCCC
inactive: Potency [1] | Potency [2] | Potency [3] | Potency [4] | Potency [5] | Potency [6] | outcome [7] | Potency [8] | Potency [9] | Potency [10] | Potency [11] | Potency [12] | Potency [13] | Potency [14] | Potency [15] | outcome [16] | Potency [18]

CS(=O)(=O)c1ccc(Cl)cc1
inactive: Potency [1] | Potency [2] | Potency [3] | Potency [4] | Potency [5] | Potency [6] | outcome [7] | Potency [8] | Potency [9] | Potency [10] | Potency [11] | Potency [12] | Potency [13] | Potency [14] | Potency [15] | outcome [16] | Potency [17] | Potency [18]

CCCCCCCCCCCC(=O)N(C)CC(=O)O
inactive: activity change, negative = cytotoxicity [1] -1.87% [at 5.95 µM] | activation [2] 0.0552% [at 5.95 µM] | viability change, negative = cytotoxic [3] -8.19% [at 6.26 µM] | ratio activity, negative = inhibition [4] -7.38% [at 6.26 µM] | Potency [5] | Potency [6] | outcome [7] | activity change, negative = inhibition [8] 10.5% [at 6.95 µM] | Potency [9] | Potency [10] | Potency [11] | Potency [12] | Potency [13] | Potency [14] | Potency [15] | activation [16] -13.8% [at 6.97 µM] | activation [17] 1.89% [at 6.98 µM] | activity change, negative = cytotoxicity [18] 3.37% [at 6.97 µM]

Cc1nnc(NS(=O)(=O)c2ccc(N)cc2)s1
inactive: Potency [1] | Potency [2] | Potency [3] | Potency [4] | Potency [5] | Potency [6] | outcome [7] | Potency [9] | Potency [10] | Potency [11] | Potency [12] | Potency [13] | Potency [14] | Potency [15] | outcome [16] | Potency [17] | Potency [18]

CCc1cccc(CC)c1N
inactive: Potency [1] | Potency [2] | Potency [3] | Potency [4] | Potency [5] | Potency [6] | Potency [9] | Potency [10] | Potency [11] | Potency [12] | Potency [13] | Potency [14] | Potency [15] | outcome [16] | Potency [17] | Potency [18]

COc1ccc2cc3[n+](cc2c1OC)CCc1cc2c(cc1-3)OCO2
inactive: Potency [1] | Potency [2] | Potency [3] | Potency [4] | Potency [19] | Potency [5] | Potency [6] | Potency [8] | Potency [9] | Potency [11] | Potency [12] | Potency [13] | Potency [14] | Potency [15] | outcome [16]

CCCCCCCCC(=O)O
inactive: Potency [1] | Potency [2] | Potency [3] | Potency [4] | Potency [5] | Potency [6] | Potency [9] | Potency [10] | Potency [11] | Potency [12] | Potency [13] | Potency [14] | Potency [15] | outcome [16] | Potency [17] | Potency [18]

O=[N+]([O-])c1cc(C(F)(F)F)ccc1Cl
inactive: Potency [1] | Potency [3] | Potency [5] | Potency [6] | Potency [9] | Potency [10] | Potency [11] | Potency [12] | Potency [13] | Potency [14] | Potency [15] | outcome [16] | Potency [17] | Potency [18]
